High-throughput results: PubChem, National Center for Advancing Translational Sciences (NCATS)
An excerpt weighted towards active compounds, which were near 12% of everything screened.
TDP1 block: TDP1 (human) enzyme inhibition. Q9NUW8. recombinant TDP1, AlphaScreen DNA substrate cleavage. Potency, µM (highest dose often 130 µM), usual class: inhibitors. 0.28% of 350,000 active; also: nearly all actives have a fitted effect of over 40% in size
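Enzyme-compound mixtures sat 15 min at room temperature, followed by a 5 min reaction with 15 nM final substrate and 10 min with AlphaScreen beads. Recombinant human Tdp1 was used at 1 nM final.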
Sfp inh: inhibitors of Bacillus subtilis Sfp phosphopantetheinyl transferase; Biochemical Sfp PPTase activity, qHTS; Potency, µM, usual class: inhibitors; 3.5% of 310,000 active;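 also: the enzyme is Sfp with the accession as filed and its product quenches rhodamine fluorescence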
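Reaction rates are the 30-min fluorescence difference (ex 525, em 598 nm) in wells containing 15 nM Sfp, 5 uM rhodamine-CoA and 12.5 uM BHQ-2-YbbR at pH 7.6 with 10 mM MgCl2.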
JMJD2A Tudor: JMJD2A Tudor domain (human) inhibition; AID 504339; Potency, µM (top dose mostly 114 µM), usual class: inhibitors; O75164; 4.4% of 390,000 active; AlphaScreen JMJD2A-Tudor / H3K4me3 peptide binding; also: nearly all actives have a fitted effect of over 50% in size
G9a inh: blocks human histone lysine methyltransferase G9a; Q96KQ7; G9a H3K9 monomethylation, AlphaScreen, 2 h; 8.8% of 350,000 active; Potency, µM (series often up to 102 µM), hits mostly inhibitors; also: nearly all actives have a fitted effect of over 75% in size
Target sequence (Q96KQ7 913-1193 limits assumed): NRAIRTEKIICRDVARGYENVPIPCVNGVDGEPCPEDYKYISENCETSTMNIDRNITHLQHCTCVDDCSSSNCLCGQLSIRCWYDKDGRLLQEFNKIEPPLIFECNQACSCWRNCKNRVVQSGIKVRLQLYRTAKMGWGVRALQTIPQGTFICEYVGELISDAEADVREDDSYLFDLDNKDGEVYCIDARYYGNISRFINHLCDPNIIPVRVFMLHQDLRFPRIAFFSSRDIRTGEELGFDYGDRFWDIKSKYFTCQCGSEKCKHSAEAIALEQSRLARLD
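Compounds were preincubated with 20 nM G9a for 15 min, after which biotinylated H3K9 peptide (500 nM) and SAM (20 uM) started a 2 h room-temperature reaction. Monomethylated product was quantified by antibody-based AlphaScreen chemiluminescence.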
HP1b binding inh: blocks HP1-beta chromodomain binding to methylated histone tails; P83916; AlphaScreen HP1-beta / biotin-H3K9me3 peptide binding; Potency, µM (top dose mostly 114 µM), hits mostly inhibitors; 0.56% of 390,000 active; AID 540317; also: nearly all actives have a fitted effect of over 70% in size
Target sequence (P83916 whole entry, looked up): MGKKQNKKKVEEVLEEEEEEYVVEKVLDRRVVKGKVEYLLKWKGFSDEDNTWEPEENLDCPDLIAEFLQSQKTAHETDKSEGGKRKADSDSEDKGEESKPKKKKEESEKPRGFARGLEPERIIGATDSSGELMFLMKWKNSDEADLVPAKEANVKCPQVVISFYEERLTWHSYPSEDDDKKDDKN
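AlphaScreen: HP1-beta (50 nM) preformed 30 min with biotin-H3(1-18)K9me3 peptide (50 nM) in PBS pH 7.4, 0.01% Tween-20. Compound added for 30 min at RT, then streptavidin donor/nickel chelate acceptor beads (10 ug/mL) for 30 min.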
BAZ2B inh: BAZ2B (human) inhibition; 4.4% of 360,000 active; Potency, µM (top dose mostly 114 µM), usual class: inhibitors; AlphaScreen BAZ2B-H3K14Ac peptide displacement; AID 504333; Q9UIF8; also: nearly all actives have a fitted effect of over 60% in size
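BAZ2B 50 nM plus b-H3(5-23)K14Ac 50 nM, PBS pH 7.4/0.01% Tween-20, 30 min RT; compound added (max 110 uM), 30 min RT; streptavidin donor/Ni-chelate acceptor beads 10 ug/mL final, 20 min dark; AlphaScreen read.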
Large screens that a line does not name were inactive. Calls follow the shape of the dose curve; as a rule, active = well fitted curve in the direction sought with a large enough effect; inconclusive = small, poorly fitted or top-dose-only effect, or another doubt; inactive = no such curve, though single readings can be large; an effect the other way counts as inactive or inconclusive.

CCOc1ccc(Br)cc1C1C(C(=O)Nc2ccccc2OC)=C(C)Nc2nnnn21 (stereo not drawn)	none (no result: Sfp inh)
Cc1ccc2sc(-c3ccc(NC(=O)CCN4C(=O)c5ccccc5C4=O)cc3)nc2c1	none (no result: JMJD2A Tudor, HP1b binding inh)
CCS(=O)(=O)Nc1ccc(Cc2ccc(NS(=O)(=O)CC)cc2)cc1	G9a inh 50µM
COc1ccccc1C1C(C(=O)Nc2ccccc2)=C(C)Nc2nc(-c3ccccc3)nn21 (stereo not drawn)	none (no result: TDP1 block, Sfp inh)
O=C(Nc1nnc(S(=O)(=O)N2CCOCC2)s1)c1ccccc1Br	G9a inh 79µM (no result: TDP1 block)
Cc1cc(C)c(C#N)c(SCc2ccccc2[N+](=O)[O-])n1	G9a inh 10µM
COc1cccc(CN2CCNC(=O)C2CC(=O)NCCc2ccccn2)c1 (stereo not drawn)	G9a inh inconclusive
Cc1ccc(C)c(N=Cc2ccc(-c3ccc([N+](=O)[O-])cc3)o2)c1	JMJD2A Tudor 56µM, G9a inh 35µM, HP1b binding inh inconclusive, BAZ2B inh inconclusive
c1ccc2oc(-c3csc(NCC4CCCO4)n3)cc2c1 (stereo not drawn)	JMJD2A Tudor inconclusive, G9a inh 40µM, HP1b binding inh inconclusive, BAZ2B inh inconclusive
O=C(NCCS(=O)(=O)N1CCN(c2ccccc2)CC1)c1cccc(F)c1	G9a inh inconclusive (no result: TDP1 block, Sfp inh)
Oc1ccc(N2CCN(c3nnnn3-c3ccccc3)CC2)cc1	Sfp inh 56µM, G9a inh 25µM, HP1b binding inh inconclusive (no result: BAZ2B inh)
Oc1c(C(c2ccc(Cl)cc2)N2CCCC2)cc(Cl)c2cccnc12 (stereo not drawn)	JMJD2A Tudor 28.2µM, G9a inh 25.1µM, BAZ2B inh 31.6µM
CCN1CCN(c2oc(-c3ccccc3C)nc2S(=O)(=O)c2ccccc2)CC1	JMJD2A Tudor inconclusive, G9a inh 35.5µM, BAZ2B inh inconclusive (no result: Sfp inh)
CC(C)C(=O)N[C@@H]1c2ccccc2CC[C@@H]1OCc1ccccc1	none (no result: Sfp inh, G9a inh, BAZ2B inh)
CCOC(=O)C1CCCN(c2nc3c(S(=O)(=O)c4ccc(CC)cc4)nnn3c3ccsc23)C1 (stereo not drawn)	none (no result: Sfp inh)
CCOc1cc(C(=S)N2CCOCC2)ccc1OC(=O)/C=C/c1ccc(OC)c(OC)c1	G9a inh inconclusive, BAZ2B inh inconclusive
O=C(O)c1cc(S(=O)(=O)Nc2ccc3cn[nH]c3c2)ccc1Cl	JMJD2A Tudor 89µM, HP1b binding inh inconclusive (no result: Sfp inh, G9a inh, BAZ2B inh)
COc1c(O)c(O)c2cc(OC)c3c(OC)cc(=O)c4c5c(=O)c(OC)c(C(C)=O)c6c5c(c1CC=6C)c2c34	none (no result: JMJD2A Tudor, G9a inh, HP1b binding inh, BAZ2B inh)
CCN1CCN(CCCOc2ccccc2-c2ccccc2)CC1	Sfp inh inconclusive, JMJD2A Tudor 22µM, BAZ2B inh 28µM (no result: G9a inh)
COc1cc2c(cc1OC)C(c1cc3cccc(C)c3[nH]c1=O)N(C(=O)c1ccco1)CC2 (stereo not drawn)	none (no result: JMJD2A Tudor, HP1b binding inh)
O=C(Nc1cccc(-n2cccn2)c1)C1CCCN(Cc2cc3ccccc3[nH]2)C1 (stereo not drawn)	JMJD2A Tudor inconclusive, BAZ2B inh 71µM (no result: TDP1 block)
O=C1/C(=C/c2cccnc2)Oc2cc(OS(=O)(=O)c3ccc(F)cc3)ccc21	JMJD2A Tudor 40µM
COc1cc(C(=O)Nc2ccc(NC(=O)c3cccc(Cl)c3)nc2)cc(OC)c1OC	none
Clc1ccc(-c2nc3cnccn3c2Nc2ccc3c(c2)OCO3)cc1	JMJD2A Tudor 50µM, G9a inh 16µM, HP1b binding inh inconclusive, BAZ2B inh 45µM
Cc1ccc(F)cc1NC(=O)Cn1c(C)cc(C)c(C#N)c1=O	none (no result: Sfp inh)
O=C(NCC(c1cccs1)N1CCOCC1)c1ccc(Cl)c([N+](=O)[O-])c1 (stereo not drawn)	G9a inh inconclusive
COc1cccc(NC(=O)c2cc(-c3ccco3)nc3ccccc23)c1	JMJD2A Tudor inconclusive (no result: TDP1 block, Sfp inh, G9a inh, BAZ2B inh)
COc1ccc(-n2c(=O)c(-c3ccccc3)nc3cnc(N4CCOCC4)nc32)cc1	none (no result: TDP1 block, JMJD2A Tudor, HP1b binding inh, BAZ2B inh)
C=CCN1C(=O)C(CC(=O)O)SC1=Nc1ccc(N=Nc2ccccc2)cc1 (stereo not drawn)	JMJD2A Tudor inconclusive, G9a inh 40µM, BAZ2B inh 40µM
CCOc1ccc2nc(SCC(=O)NC(=O)NCc3ccco3)[nH]c2c1	G9a inh 50µM, BAZ2B inh inconclusive
O=C(Nc1ccccc1C(=O)O)c1cccc(NC(=O)c2ccc(Br)o2)c1	G9a inh 17.8µM
CC(=O)C1=C(C)NC2=C(C(=O)c3ccccc32)C1c1ccccc1 (stereo not drawn)	JMJD2A Tudor inconclusive, G9a inh inconclusive, HP1b binding inh inconclusive, BAZ2B inh inconclusive
COc1cc(SC#N)ccc1N=Cc1c(C)[nH]n(-c2ccc(Cl)cc2)c1=O	none
CC(=O)c1ccc(NC(=O)CSc2ccc(-c3ccc4c(c3)OCO4)nn2)cc1	JMJD2A Tudor inconclusive
CCCCn1c(N)c(N(CCOC)C(=O)CN2C(=O)c3ccccc3C2=O)c(=O)[nH]c1=O	none
O=C(CCl)Nc1cc2[nH]c(=O)[nH]c2cc1Br	G9a inh 50µM
S=c1[nH]cc(-c2ccccc2)n1-c1ccccc1	Sfp inh 45µM, JMJD2A Tudor 28µM, G9a inh 0.89µM, BAZ2B inh inconclusive
NC(=Nc1ccc(N)cc1)C(N)=Nc1ccc(N)cc1	JMJD2A Tudor 25µM, G9a inh inconclusive, BAZ2B inh 5.6µM
COC(=O)CCC(=O)OC1(C)C(=O)C2=CN(CC(C)C)C(c3ccc(OC)cc3)=CC2=C(Br)C1=O (stereo not drawn)	Sfp inh inconclusive, BAZ2B inh 40µM (no result: JMJD2A Tudor, HP1b binding inh)
Cc1ccc(N=c2sc(C)c(C)n2C)cc1	JMJD2A Tudor inconclusive, G9a inh 45µM, BAZ2B inh inconclusive
CC1(C)c2ccccc2N2CC(=O)NC21/C=C/c1ccco1 (stereo not drawn)	Sfp inh 3.2µM, G9a inh 32µM, BAZ2B inh inconclusive
Cc1ccc(CNC(=O)c2ccc(CS(=O)(=O)Cc3ccc(C)cc3)o2)cc1	none (no result: Sfp inh)
COc1cccc(NC(=O)C2(S(=O)(=O)c3ccc(Cl)cc3)CC2)c1	none (no result: TDP1 block, G9a inh)
COC(=O)c1c(-c2ccccc2)csc1NC(=O)C1CC=CCC1C(=O)O (stereo not drawn)	JMJD2A Tudor 50µM, G9a inh 45µM, HP1b binding inh inconclusive, BAZ2B inh inconclusive (no result: TDP1 block)
